An excerpt weighted towards active compounds, which were near 2.6% of everything screened.
697 NFkB inh – inhibitors of the PMA/ionomycin-induced NF-kB reporter in 697 B cells | 697 B-cell NF-kB luciferase reporter, 16 h | inhibition, % at 4 µM | 330,000 tested, 0.33% active; in the data active means inhibition above about 35%
COUP-TFII inh – blocks human COUP-TFII nuclear receptor | HEK293T NGFI-A luciferase reporter, luminescence | inhibition, % at 8.6 µM | P24468 | 370,000 tested, 0.7% active | AID 686940;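 active means inhibition above a per-plate cutoff, mean inhibition of test wells between control levels plus 3 SD, cut at about 38% in these data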;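 further: cells cotransfected with COUP-TFII expression vector driving the NGFI-A reporter; 0% = median of COUP-TF2 test wells and 100% = reporter-only cells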
Target sequence (P24468 whole entry, looked up): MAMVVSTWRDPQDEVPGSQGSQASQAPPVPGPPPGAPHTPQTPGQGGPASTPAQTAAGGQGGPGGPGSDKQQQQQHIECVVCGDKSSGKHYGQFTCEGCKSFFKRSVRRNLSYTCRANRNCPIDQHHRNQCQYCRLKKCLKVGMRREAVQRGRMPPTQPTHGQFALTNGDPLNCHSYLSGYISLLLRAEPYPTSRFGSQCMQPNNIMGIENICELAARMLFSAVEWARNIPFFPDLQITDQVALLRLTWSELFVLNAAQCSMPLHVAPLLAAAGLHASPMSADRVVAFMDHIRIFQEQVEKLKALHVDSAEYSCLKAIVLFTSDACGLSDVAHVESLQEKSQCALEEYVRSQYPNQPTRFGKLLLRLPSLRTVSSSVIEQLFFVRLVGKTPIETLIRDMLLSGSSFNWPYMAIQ
H9c2 TAG inh – inhibitors of triacylglycerol accumulation | H9c2 cells, Nile Red lipid (TAG) fluorescence; cells loaded with 200 µM oleic acid | inhibition, % at 12.5 µM | 230,000 tested, 0.66% active | AID 651582;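 active means pattern-corrected inhibition of lipid staining of at least 50% with the nuclear-stain viability signal not falling by more than 50%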;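 further: 0% = DMSO wells and 100% = triacsin C control wells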
Gli-Sufu antag – blocks Gli-Sufu signaling in a luciferase reporter; Sufu-KO-LIGHT fibroblasts, Gli luciferase reporter luminescence; inhibition, % at 5 µM; 340,000 tested, 0.74% active; AID 588413;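 active means inhibition above about 55%, limit read from the data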;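 further: 0% = DMSO-treated cells and 100% = wells with medium but no cells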
Jurkat NFkB inh – inhibitors of the PMA/ionomycin-induced NF-kB reporter in Jurkat cells | PMA/ionomycin-induced NF-kB luciferase reporter, luminescence | inhibition, % at 4 µM | 330,000 tested, 0.53% active | AID 435003; in the data active means inhibition above about 50%
Cardio protect – modulators protecting cardiomyocytes from myocardial damage; H9c2 cardiomyocytes, H2O2 injury protection, ATPLite, 2 h; protection from H2O2 cell death, % at 20 µM; 360,000 tested, 0.63% active; AID 588492;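 active means compounds giving at least 50% protection of heart cells from peroxide-induced death in the single-dose screen, raw or plate-pattern-corrected value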;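 further: 0% = DMSO wells with peroxide and 100% = DMSO wells without peroxide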
Active calls of the source: *; . = no result shown.

SMILES	697 NFkB inh	COUP-TFII inh	H9c2 TAG inh	Gli-Sufu antag	Jurkat NFkB inh	Cardio protect
COc1cccc(OC)c1C(=O)Nc1cc(C)nn1-c1nc2ccccc2[nH]1	25.5	21.2	33.0	15.4	23.1	77.2*
COc1ccc(Br)cc1C(=O)Nc1cccc(-c2nnc(-c3ccco3)o2)c1	-20.3	-25.3	.	71.0*	-25.2	-4.6
Cn1c(CN2CCN(c3ccc(Cl)cc3)CC2)nc2ccccc21	16.1	9.0	.	-0.4	3.4	-2.7
OC1(c2ccc(OC(F)F)cc2)CSC(=Nc2cccnc2)N1C1CC1 (stereo not drawn)	-50.5	57.5*	-7.0	22.4	15.8	-31.3
CCCc1cc(=O)oc2cc(OC(=O)CN3C(=O)NC4(CCCC4)C3=O)ccc12	11.2	-6.7	2.3	-10.0	2.6	61.1*
O=C(Nc1ccc(C(F)(F)F)cc1)OC1CC2CC1[C@H]1CCCCN1[C@H]2Cc1ccccc1 (stereo partly drawn)	.	-5.6	.	.	.	.
O=C1/C(=N\S(=O)(=O)c2cccs2)C([n+]2ccc(CCCc3ccccc3)cc2)=C([O-])c2ccccc21	-5.5	12.0	16.4	3.3	28.3	-9.8
Cc1cc(N/C=C/C(=O)c2cccs2)ccc1F	-124.6	-28.3	2.0	-93.5	-110.9	-21.3
COc1ccccc1NS(=O)(=O)c1cccc(C(=O)N/N=C/c2c(CO)cnc(C)c2O)c1	11.0	-1.6	-10.4	-16.1	8.4	52.5*
COc1ccc(Cl)c(Cn2c(NCc3ccco3)nc3c2c(=O)n(C)c(=O)n3C)c1	-8.4	-2.9	-27.5	70.2*	11.1	-26.5
O=C(OCc1nnc(-c2ccccc2)o1)c1ccc([N+](=O)[O-])s1	15.1	8.8	2.1	-26.6	-5.0	52.1*
CC(=O)c1ccc(-c2[nH]c3ccccc3c2CCN2C(=O)c3ccccc3C2=O)cc1	.	1.9	14.4	2.7	.	65.4*
COc1ccccc1/C=C1\SC(=S)N(CCC(=O)NNC(=O)c2ccccc2OC)C1=O	-3.1	-5.8	.	-6.1	7.3	24.5
O=C(CCc1ccccc1)N[C@H]1[C@H](OCc2ccccc2)CCC[C@@]12C(=O)N(Cc1ccccc1)c1ccc(-c3ccccn3)cc12	.	-5.4	.	.	.	.
CCCN1C(=O)/C(=C\c2nc3ccccc3c(=O)[nH]2)c2ccccc21	.	-5.4	20.9	-4.3	.	65.7*
c1ccc(Nc2nc(-c3cccnc3)cs2)nc1	-127.5	-57.1	-7.8	-137.2	-121.8	-29.0
Cc1ccccc1Cn1ccc(NC(=O)c2cnn3c(C(F)(F)F)cc(-c4ccco4)nc23)n1	18.9	-2.1	.	14.8	11.3	60.4*
COc1ccc(CCNC(=O)c2nnn(-c3ccc4c(c3)OCCO4)c2N)cc1OC	-37.3	93.3*	14.5	49.3	31.1	0.6
Cc1cc(C(=O)CCl)c(C)n1CCc1ccc(Cl)cc1	5.3	-5.5	59.0*	8.7	13.8	-14.3
c1ccc(-c2csc3ncnc(NCCCN4CCOCC4)c23)cc1	-6.1	7.5	-12.5	22.5	17.8	-9.2
Cc1ccc(C(=O)OCc2nnc(-c3ccccc3)o2)s1	6.4	9.8	-12.5	-6.4	-4.2	-4.4
CCCCCCOC(=O)C[N+](C)(C)CCOC1CC2CCC1(C)C2(C)C (stereo not drawn)	13.6	-6.1	-8.1	-2.7	14.4	4.0
c1ccc(N2CCN(c3nc4cc5c(cc4s3)OCO5)CC2)cc1	-204.3	-36.7	-65.5	-93.6	-51.9	-10.9
CCCCCc1cc(=O)oc2c(C(CCN3CCCCC3)c3cc(OC)c(OC)c(OC)c3)c(OC)cc(OC)c12 (stereo not drawn)	-5.8	8.3	79.6*	11.3	29.1	-33.8
CCn1cc([N+](=O)[O-])c(C(=O)N2N=C(c3ccc(Cl)c(Cl)c3)CC2c2ccccc2O)n1 (stereo not drawn)	-11.3	-90.0	31.6	1.2	-1.9	6.6
SMILES	697 NFkB inh	COUP-TFII inh	H9c2 TAG inh	Gli-Sufu antag	Jurkat NFkB inh	Cardio protect
COc1ccc(C2NCCc3c2[nH]c2ccccc32)cc1COc1ccc(F)cc1 (stereo not drawn)	22.2	10.2	114.8*	10.5	-4.3	-11.6
COc1ccc(-c2cc3nc(-c4ccccc4)cc(N4CCN(C(=O)c5ccoc5)CC4)n3n2)cc1	.	16.9	38.5	.	.	53.7*
Cc1ccc(S(=O)(=O)N(CC(=O)NC2CCC(C)CC2)c2cc(C)cc(C)c2)cc1 (stereo not drawn)	.	-13.2	.	.	.	.
COc1ccc2c(c(-c3ccccc3)cn2C)c1-c1ccccc1	.	-9.1	.	.	.	.
CCN(CC(=O)Nc1ccccc1C(F)(F)F)C(=O)CCc1nc2ccccc2c(=O)[nH]1	-20.9	-1.7	7.3	-12.5	8.3	45.5
C=CCn1c(COc2ccccc2)nnc1SC(C)C(=O)N/N=C/c1cc(Cl)ccc1O (stereo not drawn)	17.1	8.0	9.7	10.4	15.7	66.6*
Cc1nn(Cc2c(Cl)cccc2Cl)c(C)c1NC(=O)c1cn(-c2ccccc2)nc1-c1ccccc1	-31.1	.	50.4*	35.7	25.0	-14.3
O=C(NCCc1ccc(F)cc1)c1cc2ccccn2n1	.	-43.9	.	.	.	.
NS(=O)(=O)c1ccc(CCNc2ccn3nc(-c4ccc(OCCN5CCOCC5)cc4)cc3n2)cc1	.	-4.7	9.5	.	.	66.1*
C[C@@H]1CN(c2ccc(N3CCN(C(=O)OC(C)(C)C)C[C@@H]3C)cc2C#N)C[C@H](C)O1	.	9.9	.	.	.	.
COc1ccc(N(CC(=O)NCCSc2ccccc2)S(=O)(=O)c2ccccc2)c(OC)c1	12.8	7.2	-5.8	-2.3	3.0	55.5*
CCC(=O)N1CCc2cc(Br)c(S(=O)(=O)NCc3ccccc3OC)cc21	.	0.1	.	.	.	.
COc1ccc(C=O)cc1COc1ccc([N+](=O)[O-])c(C)c1	24.3	4.5	-9.5	-0.8	45.3	14.1
Cc1ccc(NC(=O)[C@@H]2CC(=O)O[C@@H]2c2ccccc2)c(C)c1	.	-2.2	.	.	.	.
Cc1ccc(NC(=O)c2nc[nH]c2C(=O)NCCCCCNC(=O)OC(C)(C)C)cc1	2.0	-0.9	.	7.2	12.5	55.2*
S=C(Nc1ccc(Cl)c(Cl)c1)Nc1nnc(-c2ccncc2)s1	.	19.7	.	.	.	.
O=c1[nH]c2cc(F)ccc2c2ccc(F)cc12	.	-4.8	5.8	8.6	.	61.5*
CCn1cc([N+](=O)[O-])c(C(=O)N2N=C(c3ccc4ccccc4c3)CC2c2cc(Br)ccc2O)n1 (stereo not drawn)	-1.1	.	56.5*	4.5	-10.3	-24.7
Cc1ccccc1N=Cc1cccc(O)c1O	-16.6	.	.	4.9	-5.0	57.9*
CCOC(=O)Nc1ccc2c(c1)[C@@]1(CC(=O)N(CC(C)C)C1c1ccccc1)C(=O)N2C (stereo partly drawn)	.	2.4	.	.	.	.
Cc1cc(C)c2sc(N(CCCN(C)C)C(=O)c3ccc(S(=O)(=O)N4CCc5ccccc5C4)cc3)nc2c1	1.5	.	54.4*	.	14.8	-10.1
CCN(CC(=O)NC(C)C)Cc1nc2sc3c(c2c(=O)[nH]1)CCC3	14.8	13.4	4.0	-31.7	5.0	63.8*
COC(=O)C1=C(C)N(Cc2ccccc2C(F)(F)F)C(=NCc2ccccc2)NC1c1cccc(F)c1 (stereo not drawn)	.	12.6	.	.	.	.
Cc1ccc(C)c(Nc2cc(C(=O)NCc3cccnc3)c3ccccc3n2)c1	32.3	4.0	11.4	-5.7	5.9	3.0
CCc1c(-c2ccc(Br)cc2)ncn1CCc1ccccc1OC	.	0.4	.	.	.	.
NC(=O)c1cccc(-c2coc3c(C(=O)NCCc4ccccc4)cccc23)c1	.	-29.5	10.6	.	.	59.8*
Cc1cc(-c2ccc(C)c(S(=O)(=O)NCC3CCN(Cc4cccc(F)c4)CC3)c2)on1	11.7	-3.5	.	41.7	-3.3	-12.5
O=C1Nc2ccccc2Nc2ccc([N+](=O)[O-])cc21	-5.5	0.5	.	1.0	-12.6	37.1

Screening results deposited in PubChem by several laboratories.
